Screening results: PubChem, The Scripps Research Institute Molecular Screening Center
This is a sample that favours compounds with a hit; in the whole collection about 4.8% have one here.
DAX1 inh-1 = inhibitors of human orphan nuclear receptor DAX1 (NR0B1). P51843. HEK293 Gal4-DAX1 luciferase reporter, luminescence. inhibition, % at 6.75 µM. 0.99% of 340,000 active. AID 504766;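 active means inhibition above the mean over all tested compounds plus 3 SD, cut at about 4.2% in these data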;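 further: 0% = DAX1-transfected cells with DMSO and 100% = empty-vector control cells with DMSO; inhibition shows as a rise in luminescence from relieved DAX1 repression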
ssDAF12 agonist = S. stercoralis DAF-12 activation, primary screen. HEK293 ssDAF-12/GRIP1 lit1-tk-luc reporter, luminescence; % of 3 µM dafachronic acid response. activation, % at 6.8 µM. 1% of 370,000 active. AID 652126;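 active means activation above the mean over all tested compounds plus 3 SD, cut at about 0.9% in these data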;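 further: 0% = DMSO-only wells and 100% = 3 µM delta7-dafachronic acid wells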
DAX1 inh-2 = DAX1 (NR0B1) inhibition, primary screen; HEK293T StAR-luciferase reporter, SF-1/DAX-1 repression relief; inhibition, % at 6.8 µM; 1.1% of 370,000 active;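 active means inhibition above the mean over all tested compounds plus 3 SD, cut at about 3.6% in these data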;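 further: 0% = DAX-1 cells with DMSO and 100% = cells lacking DAX-1 with DMSO; higher inhibition means more luminescence from relief of DAX-1 repression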
hcDAF12 agonist = H. contortus DAF-12 activation, primary screen. HEK293 hcDAF-12 lit1-tk-luc reporter, luminescence; 0% DMSO, 100% Δ7-dafachronic acid. activation, % at 6.8 µM. 1.4% of 370,000 active. AID 652067;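 active means activation above the mean of all tested compounds plus 3 SD, cut at about 5.5% in these data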;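 further: 100% = response to 3 µM Δ7-dafachronic acid high control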
SMARCA2 activ = increases SMARCA2 function in MMTV reporter cells. 1% of 370,000 active. activation, % at 9.1 µM. MG213 cells, MMTV-luciferase reporter, dexamethasone, overnight; in the data active means activation above about 7.8%;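 further: 0% = vehicle wells and 100% = reference activator wells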
hgDAF-12 ag = agonists of H. glycines DAF-12 nuclear receptor; AID 687014; 1.8% of 370,000 active; activation, % at 6.8 µM; HEK293 GAL4-hgDAF12 UAS-luciferase reporter, agonist luminescence; normalized to butyrate control;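 active means activation above a cutoff set at the mean of all screened compounds plus 3 SD, cut at about 10% in these data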;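 further: 0% = DMSO wells and 100% = sodium butyrate wells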
LXRb hcDAF ctr = LXR-beta agonism as hcDAF-12 counter-screen. shares compounds with hcDAF12 agonist. HEK293 Gal4-LXR tk-luc reporter, luminescence, 24 h; normalized: DMSO 0%, positive control 100%. activation, % at 6.8 µM. 3,400 tested, under 10 active. AID 743027;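 active means mean percent activation of the reporter above a cutoff set as the average over tested compounds plus their standard deviation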
Target sequence (P55055 whole entry, looked up, the tested form may be a part): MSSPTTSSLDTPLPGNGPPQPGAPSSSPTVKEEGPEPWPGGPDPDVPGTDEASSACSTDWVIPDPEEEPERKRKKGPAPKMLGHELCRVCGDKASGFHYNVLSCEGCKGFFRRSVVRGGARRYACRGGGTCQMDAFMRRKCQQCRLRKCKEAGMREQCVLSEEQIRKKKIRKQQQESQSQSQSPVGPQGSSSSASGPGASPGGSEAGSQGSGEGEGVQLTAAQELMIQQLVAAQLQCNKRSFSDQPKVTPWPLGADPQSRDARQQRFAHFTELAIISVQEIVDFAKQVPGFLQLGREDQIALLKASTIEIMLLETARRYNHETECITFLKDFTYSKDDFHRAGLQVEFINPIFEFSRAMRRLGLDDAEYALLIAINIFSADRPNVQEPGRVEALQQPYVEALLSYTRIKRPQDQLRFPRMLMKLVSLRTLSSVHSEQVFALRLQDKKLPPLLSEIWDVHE
hcDAF12 ag = confirmation of H. contortus DAF-12 agonists; activation, % at 6.8 µM; AID 743032; shares compounds with hcDAF12 agonist; HEK293 hcDAF-12 lit1-tk-luc reporter, luminescence; % of Δ7-dafachronic acid response; 61% of 3,400 active;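 active means mean activation across triplicate tests above the threshold derived from the earlier primary screen, cut at about 5.5% in these data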;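 further: 0% = DMSO only wells and 100% = 3 µM Δ7-dafachronic acid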
hgDAF12 conf = confirmation of H. glycines DAF-12 agonists | shares compounds with hgDAF-12 ag | HEK293 GAL4-hgDAF12 luciferase reporter, agonist mode; percent of butyrate response | activation, % at 6.8 µM | 80% of 3,300 active;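 active means mean activation over triplicate wells above the hit cutoff derived from the earlier primary screen, cut at about 11% in these data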;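 further: 0% = DMSO low control and 100% = 2 mM sodium butyrate high control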
LXRb DAF12 ctr = activates human LXR-beta, counter-screen for DAF-12 agonists | shares compounds with hgDAF-12 ag | 3,300 tested, under 10 active | activation, % at 6.8 µM | AID 743051 | HEK293 Gal4-LXR luciferase reporter, 24 h;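 active means mean activation of the triplicate above a set limit carried over from the primary screen, none filed active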
Active calls of the source: *; . = no result shown; ! = a repeat was not active.

SMILES	DAX1 inh-1	ssDAF12 agonist	DAX1 inh-2	hcDAF12 agonist	SMARCA2 activ	hgDAF-12 ag	LXRb hcDAF ctr	hcDAF12 ag	hgDAF12 conf	LXRb DAF12 ctr
Cc1ccc(Nc2c(-c3ccccn3)nc3cc(C)ccn23)cc1	-1	-2	-1	-1	1	-9	.	.	.	.
COc1ccc(NC(=O)CSc2nc3ccccc3n2-c2ccccc2)c([N+](=O)[O-])c1	-1	-1	-1	-2	0	-1	.	.	.	.
COc1cc(SC)ccc1C(=O)Nc1ccc2c(c1)CCC2	4	4.0*	2	17*	2	22*	1	14*	22*	1
COc1ccc(C(=O)Cn2c(=N)n(C)c3ccccc32)cc1	4.5*	1.7*	3	14*	5	18*	1	9.1*	19*	1
O=C(Nc1cccc(O)c1)c1cc(-c2cccs2)on1	1	0	3	3	7	15*	.	.	21*	0
O=C(Nc1ccccn1)c1ccc2ccccc2n1	1	3.7*	4	19*	0	17*	2	22*	18*	1
C#CCOCCOCCOCCNc1nc(N2CCN(C(=O)Cn3cc(CCO)nn3)CC2)nc(N2CCN(C(=O)Cn3cc(CCCCN)nn3)CC2)n1	2	-1	0	-1	-1	-1	.	.	.	.
CCOC(=O)CSc1nc(CC)nc2ccccc12	0	-2	0	0	2	1	.	.	.	.
COc1cccc(N/C=C/C(=O)c2ccc(C)cc2)c1	3	1.4*	3	8.1*	6	14*	2	11*	24*	1
COc1ccc2cc(-c3ccccc3)ncc2c1	2	1.8*	3	13*	6	16*	2	14*	20*	1
O=C(Nc1ccc(SC(F)F)cc1)c1ccccc1F	6.2*	0	3.9*	5	1	16*	.	.	15*	1
CCN(CC)C(=O)CSc1nc2[nH]ncc2c(=O)[nH]1	-1	-1	-1	1	-2	-4	.	.	.	.
O=C(Nc1nc2ccccc2s1)Nc1ccc(F)cc1F	3	0	1	6	6	14*	.	.	15*	1
Cc1[nH]c2ccccc2c1N=Nc1cccc(C(=O)O)c1	2	2.9*	4.2*	12*	3	14*	1	7.6*	19*	1
O=C(Nc1ccc2c(c1)OCO2)c1c(F)c(F)c(F)c(F)c1F	0	-1	0	-1	0	4	.	.	.	.
Cc1ccc(-c2nnc(SCC(=O)N/N=C/c3c(C)nn(-c4ccccc4)c3C)n2-c2ccccc2)cc1	-1	-1	0	-1	1	1	.	.	.	.
O=C(Nc1ccccc1O)c1csc2c1CCCC2	2	1	2	7.4*	-1	16*	1	10*	13*	0
Cc1cc(Br)cn2c(Cc3cccc(F)c3)c(-c3cccc(Cl)c3)nc12	.	-1	-1	-1	0	-1	.	.	.	.
O=C(NCC1(c2ccccc2)CCOCC1)c1ccc(Br)o1	-1	-1	-1	-1	-3	2	.	.	.	.
Oc1[nH]c2ccccc2c1C=Nc1ccccc1	13*	1.6*	3	8.3*	0	21*	1	8.9*	24*	1
C[n+]1c2cc(N)ccc2cc2ccc(N)cc21	-1	0	-3	6.6*	5	13*!	1	11*	8	1
N#CCCn1cc(C(=O)Nc2ccc(C(=O)O)cc2)c(-c2cc3ccccc3o2)n1	-1	-2	0	0	-2	-1	.	.	.	.
